From PubChem BioAssay (EPA / NIEHS)
Inconclusive results are not listed. Active and inactive are the calls of the source. How the source made its calls, unless noted: active means hit-call score of the fitted dose curve at least 0.9, where 1 is the maximum; inconclusive means response in the unintended direction; inactive means score below 0.9.

Tests used:
[1] = system: Thyroperoxidase (TPO), gene 54314; assay: CCTE_Simmons_AUR_rTPO: CCTE's Amplex UltraRed Assay for Thyroperoxidase (TPO) Inhibition, Simmons Lab (AID 2283662);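 on AC50: potency for loss of signal meaning inhibition of peroxidase activity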
Method in brief: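 Rat thyroid microsomes (5 ug protein) with 25 uM Amplex UltraRed and 300 uM H2O2 in 200 mM phosphate buffer, 30 min at 37C in dark; fluorescence 544/590 nm. Eight concentrations, 5 nM–87.5 uM final, 0.5% DMSO, triplicate biological replicates.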

[2] = CCTE_Simmons_CellTiterGLO_HEK293T: Viability Assessment in CCTE's Assays for Thyroperoxidase (TPO) Inhibition, Simmons Lab (AID 2283665);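 on AC50: cells exposed to compound for 24 h before readout; actives reduce ATP signal below DMSO vehicle meaning cytotoxicity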
Method in brief: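 HEK293T, 10 000 cells/well, DMEM + 1% FBS; 8-pt titration 5 nM–87.5 uM [final], 0.5% DMSO; 24 hr, 37C, 5% CO2; CellTiter-Glo luminescence; n=3 biological replicates.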

[3] = Tanguay_ZF_120hpf_TR_legacy: (Legacy) Oregon State University Tanguay Lab 120 Hour Post-fertilization zebrafish Assay for Touch Response (AID 2283667)
Method in brief: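 Tropical 5D wild-type zebrafish embryos statically exposed to 120 hpf at 28°C, sealed and dark-covered, 0.64% DMSO final; touch response scored as present/absent by brightfield microscopy at 120 hpf. Trimethyltin chloride 5 uM positive control; dead embryos not scored.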

[4] = CEETOX_H295R_MTT_cell_viability: Viability Assessment in the CeeTox HT-H295R MTT Assay (AID 2283718; active means hit-call score of the fitted dose curve at least 0.9, where 1 is the maximum; inactive means score below 0.9)
Method in brief: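 Human H295R adrenal cells, prestimulated 48 h with 10 uM forskolin, were exposed 48 h to chemicals in 0.1% DMSO. Viability was measured in the same wells by MTT (0.5 mg/ml, 4 h, 37 C), absorbance 570/650 nm, as percent of controls.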

[5] = Tanguay_ZF_120hpf_ActivityScore_legacy: (Legacy) Oregon State University Tanguay Lab 120 Hour Post-fertilization zebrafish Assay Score for Activity (AID 2283742);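 on AC50: dechorionated Tropical 5D wild-type zebrafish embryos held singly per well; static exposure from 6 hpf until 120 hpf at 28 °C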
Method in brief: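 Dechorionated Tropical 5D embryos, one per well from 6 hpf, statically exposed to 120 hpf at 28 °C in 0.64% DMSO. Mortality and malformations scored binary by brightfield microscopy; activity score combines 18 endpoints, fitted positively versus DMSO.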

[6] = target: Luciferin 4-monooxygenase (Photinus pyralis) (UniProt P08659); assay: CCTE_Simmons_QuantiLum_inhib_2: CCTE's Firefly Luciferase Inhibition Assay, Simmons Lab (AID 2283767);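 on AC50: potency for inhibitors that lower luciferase luminescence relative to DMSO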
Method in brief: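 Luminescence loss relative to DMSO vehicle defines inhibition; detection reagent containing 150 uM D-luciferin and 147 uM dATP (final, pH 7.8) is injected immediately before each read. Enzyme is preincubated with an 8-point titration (5 nM–87.5 uM final) for 30 min at 37C.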

[7] = STM_H9_OrnithineISnorm_perc: Stemina devTOX quickPredict H9 human embryonic stem cell (hESC)-based Assay for Ornithine (ORN) Metabolite Biomarker, Normalized (AID 2283712; active means hit-call score of the fitted dose curve at least 0.9, where 1 is the maximum; inactive means score below 0.9;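 further: ornithine released into spent medium during last day measured by mass spectrometry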)
Method in brief: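 H9 human embryonic stem cells kept pluripotent receive test chemical over 72 h, refreshed daily by media exchange. Media from the closing 24 h is deproteinized and analysed by UPLC-HRMS on an amide column; ornithine signal is scaled to labelled standard and vehicle.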

[8] = STM_H9_CystineISnorm_perc: Stemina devTOX quickPredict H9 human embryonic stem cell (hESC)-based Assay for Cystine (CYSS) Metabolite Biomarker, Normalized (AID 2283713; active means hit-call score of the fitted dose curve at least 0.9, where 1 is the maximum; inactive means score below 0.9)
Method in brief: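 H9 hESC, pluripotent; compound 72h, re-dosed q24h with medium change. Last-24h medium → 40% acetonitrile deproteinization → UPLC-HRMS. CYSS area / C13-CYSS standard, then % of 0.1% DMSO median.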

[9] = STM_H9_OrnCyssISnorm_ratio: Stemina devTOX quickPredict H9 human embryonic stem cell (hESC)-based Assay for Ornithine (ORN):Cystine (CYSS) Ratio (AID 2283714)
Method in brief: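 Undifferentiated H9 hESCs exposed 72 h, media and compound replaced every 24 h; final 24-h conditioned media deproteinized and analysed by UPLC-HRMS against C13 spike-ins. Value is the internal-standard-normalized ORN/CYSS ratio versus 0.1% DMSO.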

[10] = system: Thyroperoxidase (TPO), gene 445522; assay: CCTE_Simmons_GUA_TPO: CCTE's Guaiacol Assay for Thyroperoxidase (TPO) Inhibition, Simmons Lab (AID 2283750)
Method in brief: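 Porcine thyroid microsomes (25 ug) in 200mM potassium phosphate, preincubated 30 s at 37C with compound (8 concentrations, 5 nM–87.5 uM) and 35mM guaiacol; 1mM H2O2 starts reaction. Absorbance change at 450nm over first 80 s; loss of signal versus DMSO, three replicates.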

[11] = CCTE_Padilla_ZF_144hpf_TERATOSCORE: (Legacy) CCTE's 144 Hour Post-fertilization zebrafish Assay Teratoscore, Padilla Lab (AID 2283679; active means hit-call score of the fitted dose curve at least 0.9, where 1 is the maximum; inactive means score below 0.9;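 on AC50: zebrafish embryos with chorions exposed by immersion from 6-8 hpf to 5 dpf with daily renewal; teratogenicity score from eye scoring of death hatching and malformations at 144 hpf; higher score means more developmental defects relative to DMSO baseline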)
Method in brief: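 Larvae scored by eye at 144 hpf for death, hatching and malformations after a day in clean Hanks'. Before that, daily-renewed exposure at 80 uM (0.4% DMSO, 26C) from roughly 6-8 hpf through 5 dpf, 4 embryos per chemical.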

[12] = read-out: Cytochrome P450 (CYP24A1_1), CYP24A1 (gene 1591); assay: LTEA_HepaRG_CYP24A1_1: Life Technologies and Expression Analysis (LTEA) Assay for Cytochrome P450 (CYP24A1_1) using HepaRG (AID 2283671; active means hit-call score of the fitted dose curve at least 0.9, where 1 is the maximum; inactive means score below 0.9); conditions: mRNA level, 48 h; actives raise or lower the signal
Method in brief: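 Differentiated human HepaRG cells in serum-free induction medium, exposed 48 h in duplicate to eight half-log concentrations from 100 uM top, 0.5% DMSO. Transcript measured by TaqMan qRT-PCR, normalised to ACTB, GAPDH, POLR2A; bidirectional fitting versus DMSO.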

[13] = ArunA_CellTiter_hNC: Viability Assessment in the ArunA Biomedical's Oris Neural Crest (hNC) Cell Migration Assay (AID 2283752)
Method in brief: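 Cell titer was measured with the CellTiter Aqueous One reagent after 72 h of chemical dosing. Cells were H9-derived embryonic neural crest stem cells seeded on Matrigel, 60,000 per well, and given 16 h at 37C beforehand.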

[14] = ArunA_Migration_hNP: ArunA Biomedical's Oris Neuroprogenitor (hNP) Cell Migration Assay (AID 2283754)
Method in brief: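 Human H9-derived hNP1 neuroprogenitors on Matrigel with LIF/bFGF, plated around seeding stoppers for 16 h at 37C; stoppers removed at start of 72 h chemical exposure. Calcein-AM staining, fluorescence 494/517 nm in detection zone; loss-of-signal vs DMSO; cytochalasin D control.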

[15] = ArunA_NOG_NucleusCount: ArunA Biomedical's Neurite Outgrowth (NOG) Assay for Nucleus Count (AID 2283756)
Method in brief: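 Human H9-derived differentiated neurons were exposed for 48 h right after seeding. Hoechst-stained nuclei gated by size and intensity were counted by automated high-content imaging as viable neurons. Loss of signal vs DMSO.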

[16] = ArunA_NOG_NeuritesPerNeuron: ArunA Biomedical's Neurite Outgrowth (NOG) Assay for Neurites Per Neuron (AID 2283758)
Method in brief: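 Differentiated human H9-derived neurons exposed to chemicals for 48 h from seeding, then stained with Hoechst and βIII-tubulin/DyLight 488. Automated imaging counted neurites (processes >10 um) per valid neuron; loss of signal versus DMSO scored.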

[17] = ArunA_NOG_BranchPointsPerNeurite: ArunA Biomedical's Neurite Outgrowth (NOG) Assay for Branch Points Per Neurite (AID 2283759)
Method in brief: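 Automated image analysis traced neurites (processes >10 um) from valid cell bodies after Hoechst and βIII-tubulin staining. hNN cells from H9 embryonic stem cells, 48 h exposure. Fitted bidirectionally against DMSO.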

Measured: AC50

Luciferin 4-monooxygenase (Photinus pyralis), sequence (P08659 whole entry, looked up): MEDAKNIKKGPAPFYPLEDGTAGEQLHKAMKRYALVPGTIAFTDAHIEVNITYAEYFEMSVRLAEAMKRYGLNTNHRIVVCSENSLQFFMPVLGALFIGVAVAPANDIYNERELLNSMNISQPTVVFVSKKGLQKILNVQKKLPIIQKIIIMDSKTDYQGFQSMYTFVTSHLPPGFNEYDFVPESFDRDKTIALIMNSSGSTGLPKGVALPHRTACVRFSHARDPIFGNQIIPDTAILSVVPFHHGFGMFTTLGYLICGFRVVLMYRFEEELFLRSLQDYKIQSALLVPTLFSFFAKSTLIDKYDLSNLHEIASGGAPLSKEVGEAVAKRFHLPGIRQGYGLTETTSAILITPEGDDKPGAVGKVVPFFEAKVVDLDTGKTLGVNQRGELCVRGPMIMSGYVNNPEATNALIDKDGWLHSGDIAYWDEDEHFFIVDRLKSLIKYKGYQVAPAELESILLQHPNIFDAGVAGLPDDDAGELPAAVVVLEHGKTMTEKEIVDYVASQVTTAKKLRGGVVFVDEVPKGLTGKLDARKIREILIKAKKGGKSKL

C=CCc1ccc2c(c1)OCO2
active: [1] 36.4 µM | [2] 66.7 µM
inactive: [3] | [4] | [5] | [6]

Nc1ccc(Oc2ccc(N)cc2)cc1
inactive: [2] | [3] | [8] | [4] | [5]
active: [1] 0.831 µM | [7] 59.5 µM | [9] 50.2 µM | [10] 0.366 µM

CCCCOC(=O)c1ccccc1C(=O)OCc1ccccc1
active: [2] 8.68 µM | [11] 1.55 µM | [8] 32.6 µM | [9] 34.6 µM
inactive: [1] | [7] | [4] | [5] | [6]

CCOC(=O)[C@]1(c2ccccc2)Oc2ccccc2[C@@H]1N
inactive: [4] | [5] | [6]
active: [1] 12.6 µM | [2] 36.6 µM | [11] 4.92 µM

CN(C)[C@@H]1C(=O)C(C(N)=O)=C(O)[C@@]2(O)C(=O)C3=C(O)c4c(O)cccc4[C@@](C)(O)[C@H]3C[C@@H]12
inactive: [2] | [3] | [5] | [6]
active: [1] 10.7 µM | [10] 117 µM

CC(C)COC(=O)c1ccccc1C(=O)OCC(C)C
inactive: [3] | [12] | [4] | [5]
active: [11] 2.53 µM | [7] 76.1 µM | [8] 33 µM | [9] 35.3 µM

CCCCCCCCCCCCCN1CC(C)OC(C)C1 (centres undefined)
inactive: [7] | [4] | [5]
active: [11] 90.1 µM | [8] 2.78 µM | [9] 2.62 µM

Brc1ccc(Oc2ccccc2)cc1
active: [11] 44.7 µM
inactive: [3] | [7] | [8] | [9] | [4] | [5]

CCN(CC)CCO
inactive: [3] | [12] | [5]

[As]#[In]
inactive: [3] | [4] | [5]

Clc1ccc(Cl)c(Cl)c1
inactive: [3] | [11] | [7] | [8] | [5] | [13] | [14] | [15] | [16] | [17]

[Cl-].[Cl-].[Hg+2]
active: [2] 0.939 µM | [11] 0.0826 µM | [7] 1.34 µM | [8] 0.882 µM | [9] 0.995 µM | [5] 4.32 µM | [10] 389 µM | [6] 10.4 µM

CCNS(=O)(=O)C(F)(F)C(F)(F)C(F)(F)C(F)(F)C(F)(F)C(F)(F)C(F)(F)C(F)(F)F
active: [3] 17 µM | [11] 43.5 µM | [5] 31.2 µM
